# Experimental data: PubChem BioAssay (Tox21)
# Records with an inconclusive call do not appear. Entries that show only a call come without a potency. Calls of active or inactive are those of the source. The call rests on the fitted dose curve; in most records, active means well fitted activation curve with a large enough effect in the repeat runs; inconclusive means weak or mixed curves; inactive means flat fitted curve, though single readings scatter.
# Test: A CellTox Green Cytotoxicity Assay to monitor cytotoxicity in HepG2 cells - 40 hour (AID 1224879); further: nearly all actives have a fitted effect of over 40% in size
# Details: CellTox Green fluorescence; series mostly up to 76.8 µM
# Description: National Center for Advancing Translational Sciences [NCATS]
# NIH Chemical Genomics Center [NCGC]
# U.S. Environmental Protection Agency [EPA]
# National Institutes of Environmental Health Sciences [NIEHS]
# National Toxicology Program [NTP]
# Cell-based models are critical for drug discovery. Determining the natural cytotoxic effects resulting from test compounds is an essential research activity. A CellTox Green Cytotoxicity Assay to monitor cytotoxicity in real time of continues cell culture during 40 hours of the compound treatment was used to screen Tox21 10K library compounds in HepG2 cells. CellTox Green Cytotoxicity Assay is a nonlytic, homogeneous, biofluorescent method to measure cytotoxicity in cell culture after experimental manipulation. The assay system uses a proprietary asymmetric cyanine dye that is excluded from viable cells but preferentially stains the dead cell's DNA. […] Viable cells produce no appreciable increases in fluorescence. Therefore, the fluorescence signal produced by the binding interaction with dead cell DNA is proportional to cytotoxicity.
# The mixture of HepG2 cell suspension and reagents were dispensed at 600cells/6 ul/well in 1536-well tissue culture treated black solid bottom plates using a Multidrop dispenser. After the assay plates were incubated at a 37 C/5% CO2 incubator for 5 hours, 23 nL of compounds dissolved in DMSO, positive and negative controls was transferred to the assay plate by a pintool work station. The plates were incubated at 37 C for 40 hours. The fluorescence intensity were measured at 0h, 8h, 16h, 24h, 32h and 40h time points using ViewLux plate reader during compound treatment.
Compound,Potency,cytotoxicity increase
CC(=O)c1ccc2c(c1)CCCC2,inactive,–
COc1cccc2sc(N)nc12,inactive,–
O=C1OC(=O)c2cc(Oc3ccc4c(c3)C(=O)OC4=O)ccc21,inactive,–
CCc1nccnc1C,inactive,–
CC1=CC[C@H](CC=O)C1(C)C,inactive,–
Cc1nc(C)nc(N2C[C@@H](C)N(c3ccnc([C@@H](C)O)n3)[C@@H](C)C2)n1,inactive,–
Nc1ccc(S(=O)(=O)NC(=O)c2ccccc2)cc1,inactive,–
C[Si]1(C)N[Si](C)(C)N[Si](C)(C)N1,inactive,–
C=CC(C)(O)CC/C=C(\C)CC (stereo not given),inactive,–
C[C@H](CCC(=O)O)[C@H]1CC[C@H]2[C@@H]3[C@H](O)C[C@@H]4C[C@H](O)CC[C@]4(C)[C@H]3C[C@H](O)[C@]12C,inactive,–
C=C[Si](C)(C)O[Si](C)(C)C=C,inactive,–
CCCCCCCCCCCCCCCCCCN(C)C,inactive,–
CCCCCCCCOC(C)=O,inactive,–
Cc1cccc(Nc2ccncc2S(=O)(=O)NC(=O)NC(C)C)c1,inactive,–
CC(=O)OC[C@H]1O[C@@H](OC(C)=O)[C@H](OC(C)=O)[C@@H]1OC(C)=O,inactive,–
Nc1ccc(S(=O)(=O)Nc2ccccn2)cc1,inactive,–
O=C(O)/C=C/c1ccccc1,inactive,–
CCCCC(CC)COC(=O)c1ccccc1 (stereo not given),inactive,–
COc1cc(C=O)ccc1OC(=O)C(C)C,inactive,–
O=C(O)CCNC(=O)c1ccccc1,inactive,–

Compound,Potency,cytotoxicity increase
CCOC(=O)CCCCCCCCC(=O)OCC,inactive,–
NC(=O)C1(N2CCCCC2)CCN(CCCC(=O)c2ccc(F)cc2)CC1,inactive,–
N#CCCOCCOCCC#N,inactive,–
CCOC(=O)CCc1ccccc1,inactive,–
CC(C)COC(=O)CCCCC(=O)OCC(C)C,inactive,–
C=COCCOCCOC=C,inactive,–
OC[C@@H](O)[C@H](O)[C@@H](O)[C@@H](O)CO,inactive,–
CCOC(=O)CC#N,inactive,–
CC(C)SCc1ccco1,inactive,–
O=P(O)(O)OCC(O)CO (stereo not given),inactive,–
CCC(O)C(C)(C)C (stereo not given),inactive,–
Nc1cc(Cl)cc(S(=O)(=O)O)c1O,inactive,–
c1ccc(CNc2ncnc3nc[nH]c23)cc1,inactive,–
CCCCCCCCCCCCC1CO1 (stereo not given),inactive,–
Nc1c(NC/C=C\COc2cc(CN3CCCCC3)ccn2)c(=O)c1=O,–,-13.3% [at 15.8 µM] (inactive)
CC(=O)N(CC(O)CO)c1c(I)c(C(=O)NCC(O)CO)c(I)c(C(=O)NCC(O)CO)c1I (stereo not given),inactive,–
CC(C)(c1ccc(Oc2ccc3c(c2)C(=O)OC3=O)cc1)c1ccc(Oc2ccc3c(c2)C(=O)OC3=O)cc1,inactive,–
CN[C@@H]1[C@@H](O)[C@@H](O[C@@H]2[C@H](O)[C@H](O[C@H]3OC(CN)=CC[C@H]3N)[C@@H](N)C[C@H]2N)OCC1(C)O (stereo not given in full),inactive,–
COC(=O)CCC(=O)O,inactive,–
CC(C)C(=O)Nc1cccc(C(F)(F)F)c1,inactive,–
